Measured values as given in the OligoGym collection.

target: FRMD4B; assay: pooled miR-30 sensor sort-seq; sequence = guide strand; details: shRNA
Also: reference of the scale not given here.

Row | Sequence | sensor-assay potency score (higher = more potent)
1 | TATTAGAAAATTACTCTCCAGT | 0.00309
2 | TTGAAGTAGAAACATTCTGTTT | -1.02
3 | TAGACATTGCCATAGCAGCTGG | -0.855
4 | TTTGCTTTGCTTCCGGTCCAAG | -1.02
5 | TTTCTTTGCAGCTTCCACCAGC | -0.481

target: FRRS1; assay: as above; details: shRNA

Row | Sequence | sensor-assay potency score (higher = more potent)
6 | TTTTATACTTCTCAACAACTGT | -0.421
7 | TTATTCTAGCAGCTGTTCCCAT | -0.391
8 | TTCAACTCCAGAACAACCTCAG | 0.767
9 | TATGCTAACAGTAGTCATCCAT | 0.0935
10 | TTCTTCTGAAAGAACACTGCAT | 0.427
11 | TAAATTGCCAACACTGCCTTTT | -0.275
12 | TAACTTCAATCTGATCTCCTGG | 0.0664
13 | TGACAAAGTAACTTCAATCTGA | 0.192
14 | AAGAACACTGCATAACACCGTC | -0.249
15 | ATAAGCATCATCATCACCCATC | -0.528
16 | TAAGGCACCATGAACCTTCAGA | -0.182
17 | TAACAGTAGTCATCCATGCCAC | -0.274
